Reference: PubChem BioAssay AID2289 (National Center for Advancing Translational Sciences (NCATS), 2010)
Among all 340,000 compounds or so, about 3,300 (0.97%) were called active. About 9% were inconclusive and are not listed. Calls follow the shape of the dose curve; as a rule, active = well fitted inhibition curve with a large enough effect; inconclusive = small, poorly fitted or top-dose-only effect, or effect the other way; inactive = flat fitted curve, though single readings scatter. This is one part of the list.

Assay: qHTS Assay for Modulators of miRNAs and/or Inhibitors of miR-21; also: nearly all actives have a fitted effect of over 55% in size
Details: HeLa miR-21-FLuc reporter, luciferase luminescence, 48 h; actives lower the signal
Summary of the method: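 HeLa cells stably expressing CMV-driven firefly luciferase with a downstream miR-21 binding sequence, endogenously expressing miR-21, were treated with titrations (up to about 40uM final) for 48 hours at 37 degree Celsius. Luciferase luminescence was read after lysis.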
Potency is read from the fitted curve at half-maximal effect.

Potency, active:
CN1CCN(c2ccc(NC(=O)c3cc4ccccc4o3)cc2)CC1 0.927 µM
COc1cccc(C(=O)/C=C/Nc2ccc(S(=O)(=O)Nc3cnc4ccccc4n3)cc2)c1 7.36 µM
CC(C)c1ccc(/C=N/Nc2ccc(C(=O)O)cc2)cc1 0.0465 µM
Cc1ccc(OCC(=O)Nc2ccon2)c([N+](=O)[O-])c1 6.56 µM
CNC(=O)c1ccc(NC(=O)/C=C/c2cccc(F)c2)cc1 10.4 µM
COc1ccccc1/C=N/Nc1nncc2ccccc12 4.65 µM
CC(C)Oc1ccc2c(=O)c(-c3ccccc3)coc2c1 0.464 µM
Cc1cc(C)n2nc(-c3cccc(Br)c3)cc2n1 3.29 µM
COCC(C)N=C1NN=C(c2c[nH]c3ccccc23)CS1 (configuration not stated) 6.56 µM
CC(C)Nc1oc(-c2cccc3ccccc23)nc1C#N 13.1 µM
N#Cc1c(NC(=O)C2CC2)sc2c1CCCCC2 8.26 µM
Cc1nc(-c2noc(-c3ccccc3Cl)n2)c(C(F)(F)F)o1 11.7 µM
O=C(NC1CCCC1)c1cc(-c2ccccc2Cl)on1 1.65 µM
Cc1cc(C)nc(S/C=C/C(=O)c2ccccc2F)n1 11.7 µM
Cc1ccoc1C(=O)Nc1cccc(Oc2ccccc2)c1 3.29 µM
CC1SCC(NC(=O)c2ccc(Cl)cc2)CS1 (configuration not stated) 16.5 µM
Nc1c(C(=O)Nc2ccccc2Br)sc2nc(-c3cccs3)ccc12 7.36 µM
Cc1ccc(SC[C@H](c2ccccc2)N2CCN(C)CCC2=O)cc1 9.27 µM
Clc1ccccc1-c1nnc(-c2ccc3c(c2)OCO3)o1 0.585 µM
Cc1cccc(C)c1Nc1nnc(SCc2nc3ccccc3s2)s1 4.65 µM
Cc1ccccc1OCC(=O)Nc1ccc2c(c1)OCCO2 6.56 µM
O=C(COc1ccccc1Cl)Nc1cccnc1 6.56 µM
c1ccc2c(COn3nnc4ccccc43)cccc2c1 2.61 µM
Cn1c(-c2cc3ccc(OC(=O)C(C)(C)C)cc3oc2=O)nc2ccccc21 3.69 µM
Clc1ccc(COn2nnc3ccccc32)c(Cl)c1 2.61 µM
Cc1ccsc1C(=O)NN=C1CCCCCC1 3.69 µM
Cc1ccccc1-c1nnc(SCC(=O)N2CCCC2)o1 7.36 µM
Cc1ccc(C(=O)Cn2nnc3ccccc32)cc1 2.33 µM
N/C(Cc1cccs1)=N\OC(=O)COc1ccccc1Cl 14.7 µM
COc1cc(CNc2ccc(NC(C)=O)cc2)ccc1OCc1ccccc1C 7.36 µM
O=C(CSc1nnc(-c2ccc(C(F)(F)F)cn2)o1)Nc1cccc(Cl)c1 4.14 µM
CC1CCC(NC(=O)CNC(=O)c2cccs2)CC1 (configuration not stated) 3.29 µM
CCC(=O)Nc1ccc2c(c1)ncn2-c1ccccc1 7.36 µM
Cc1sc(NC(=O)C2C3CCC(O3)C2C(=O)O)nc1-c1ccc(CC(C)C)cc1 (configuration not stated) 3.69 µM
COc1cccc(/C(N)=N/OC(=O)Cc2ccccc2[N+](=O)[O-])c1 9.27 µM
Cc1nnc(SCc2nc(N)nc(Nc3ccccc3)n2)s1 11.7 µM
Nc1cccc2c1C(=O)N(CCOc1ccc(F)cc1)C2=O 0.826 µM
CCOC(=O)/C=C/c1cnn(-c2ccccc2)c1 2.33 µM
O=C(CSc1nnc(-c2ccccc2Cl)o1)N1CCOCC1 3.69 µM
O=C(O)c1cccc(N/N=C/c2cc(Br)cc(Br)c2O)c1 5.21 µM
O=C(O)c1cccc(N/N=C/c2ccc(F)c(F)c2)c1 0.233 µM
Cc1nc(SCc2ccccc2)nc2c1CCC2 5.85 µM
CC(=O)Nc1ccc(N=Nc2ccccc2)cc1 1.65 µM
COc1ccc(-n2cc(CN(C)CCO)c(-c3cccc(F)c3)n2)cc1 0.414 µM
Cn1c(CCN2CCCCCC2)nc2cc(NC(=O)Nc3ccccc3)ccc21 7.36 µM
C/C(=N\NC(=O)c1nn(C)c(C)c1Br)c1cccc(NC(=O)c2ccoc2C)c1 3.69 µM
O=C(OCc1ccccc1F)c1ccc2c(c1)OCCO2 18.5 µM
Cc1ccc(NC(=O)c2ccc(=O)[nH]n2)cc1C 6.56 µM
NC(=O)c1sc2nc(-c3cccnc3)ccc2c1N 18.5 µM
CC1=NN(C(=O)c2ccc(C)o2)C(O)(c2ccccc2)C1 (configuration not stated) 16.5 µM
O=[N+]([O-])c1ccccc1/C=N/OCc1ccccc1 14.7 µM
COc1cc(/C=N/Nc2ccccc2C(F)(F)F)ccc1O 16.5 µM
N#CC1CC(c2ccccc2)=NN1c1ccccc1[N+](=O)[O-] (configuration not stated) 5.85 µM
COc1ccc(-c2csc(NCc3ccco3)n2)cc1C 5.85 µM
CNc1ccccc1C(=O)OCC(=O)c1ccccc1 16.5 µM
O=C(COc1ccc(F)cc1Br)N1CCc2ccccc21 1.26 µM
CCc1cc(CNC(=O)CCc2nnc(CCCc3ccccc3)o2)on1 7.36 µM
COc1cccc(COc2ccc3c(C)cc(=O)oc3c2)c1 2.07 µM
Oc1ccc(-c2csc(NCc3ccco3)n2)cc1 4.65 µM
O=C(NN=C1CCCC1)c1cccs1 1.65 µM
CCCn1ncc2c(Nc3ccc(C)c(C)c3)ncnc21 4.65 µM
COc1cccc2cc(-c3nnc(Nc4ccccc4C)s3)c(=O)oc12 0.736 µM
Cc1ccc2cc(CCNC(=O)c3cccs3)c(=O)[nH]c2c1C 2.93 µM
Clc1ccc(OCCSc2ncccn2)c(Br)c1 1.31 µM
CCOC(=O)CSc1nc2cc(OCC)ccc2cc1C#N 4.65 µM
C/C(=N\Nc1ccccc1C(=O)O)c1ccncc1 8.26 µM
Cc1c(-c2nsc(NC(=O)c3cccs3)n2)nnn1-c1ccc(Cl)cc1 2.07 µM
